Screening results (PubChem BioAssay)
AmpC inh detg – qHTS Inhibitors of AmpC Beta-Lactamase (assay with detergent). AID 485294, 2010. AmpC hydrolysis of nitrocefin, absorbance 480 nm, 0.01% Triton. Potency, µM (highest dose often 114 µM), usual class: inhibitors. hit rate 0.041% among 370,000. P00811; further: nearly all actives have a fitted effect of over 25% in size
Target sequence (P00811 whole entry, looked up): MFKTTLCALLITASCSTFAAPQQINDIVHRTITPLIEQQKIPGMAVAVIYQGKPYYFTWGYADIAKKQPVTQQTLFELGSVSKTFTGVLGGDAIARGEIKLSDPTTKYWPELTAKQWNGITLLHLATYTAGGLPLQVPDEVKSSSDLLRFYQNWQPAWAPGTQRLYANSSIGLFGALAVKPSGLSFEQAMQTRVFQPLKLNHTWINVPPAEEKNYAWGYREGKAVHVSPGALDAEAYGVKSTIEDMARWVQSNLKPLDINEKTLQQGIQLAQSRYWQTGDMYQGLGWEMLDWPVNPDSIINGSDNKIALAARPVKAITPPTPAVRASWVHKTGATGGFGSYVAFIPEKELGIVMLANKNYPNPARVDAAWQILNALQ
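20 mM phosphate pH 7.0 + 0.01% (detergent screen) or 0.0001% Triton X-100; 5.3 nM AmpC reagent; cpd preinc 15 min RT; nitrocefin (800 uM stock) to start; A480 q20 s × 4 min; Activity was normalised to no-enzyme and no-compound control wells.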
FMDV antiviral – High Throughput Screening for Foot and Mouth Disease Virus Antivirals; FMDV antiviral cell-based qHTS; Potency, µM (top dose mostly 57.9 µM), most hits filed as inhibitors; hit rate 1.2% among 410,000; AID 1159524, 2015; calls by dose curve; tested in HEK293T cells; further: read-out not given here; nearly all actives have a fitted effect of over 45% in size
Sm TGR inh – qHTS Assay for the Inhibitors of Schistosoma Mansoni Peroxiredoxins; Schistosoma mansoni thioredoxin glutathione reductase (TGR), Q962Y6; purified TGR, DTNB reduction, TNB absorbance 405 nm; Potency, µM (highest dose often 114 µM), hits mostly inhibitors; hit rate 3% among 360,000; further: nearly all actives have a fitted effect of over 60% in size
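TGR 20 nM + NADPH 100 uM (dispensed conc.), cpd preinc 15 min RT; start with NADPH (500 uM addition) then DTNB (15 mM addition). Kinetic TNB absorbance, 405 nm filter. Four-parameter Hill fit across titration.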
AmpC no deterg – qHTS Inhibitors of AmpC Beta-Lactamase (assay without detergent) | hit rate 0.52% among 330,000 | AmpC nitrocefin hydrolysis, absorbance 480 nm, 0.0001% Triton | AID 485341, 2010 | Potency, µM (highest dose often 57.1 µM), actives largely listed as inhibitors; further: nearly all actives have a fitted effect of over 20% in size
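AmpC (5.3 nM in the dispensed reagent) in 20 mM phosphate pH 7.0 with 0.01% (detergent screen) or 0.0001% Triton X-100 was preincubated with compounds for 15 min at room temperature. Nitrocefin was then added from an 800 uM solution, and hydrolysis was followed at 480 nm.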
AMA1 RON2 block – qHTS for Inhibitors of AMA1-RON; Towards Development of Antimalarial Drug Lead: Primary Screen; Potency, µM (top dose mostly 58.2 µM), hits mostly inhibitors; hit rate 0.2% among 360,000; Plasmodium falciparum AMA1 (3D7) - RON2 peptide interaction; AlphaScreen AMA1-biotinylated RON2 peptide binding; AID 720542, 2013; further: nearly all actives have a fitted effect of over 45% in size
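AMA1 (3D7) with his tag at 25 nM final met compounds first, then biotinylated RON2 peptide at 25 nM; detection used donor plus acceptor beads, 10 µg/mL apiece, read by AlphaScreen after 30 min at room temperature.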
Hits are given with their value. Hits are enriched below; roughly 4.1% of the tested compounds scored in any of these assays. Unless noted, the call rests on the fitted dose curve; in most records, active means well fitted curve in the direction sought with a large enough effect; inconclusive means small, poorly fitted or top-dose-only effect, or another doubt; inactive means no such curve, though single readings can be large; an effect the other way counts as inactive or inconclusive.

What do the screens show for `COc1ccc(C(=O)Nc2c(C)csc2C(=O)O)cc1`?
AmpC inh detg: inactive; FMDV antiviral: inactive; Sm TGR inh: inactive; AmpC no deterg: inactive; AMA1 RON2 block: inactive

What do the screens show for `CCN(CC)S(=O)(=O)c1cccc(NC(=O)COC(=O)c2cc(C)oc2C)c1`?
AmpC inh detg: inconclusive; FMDV antiviral: inactive; Sm TGR inh: inactive; AmpC no deterg: inactive; AMA1 RON2 block: inactive

How did NC(c1ccccc1)c1csc(Nc2ccc(S(N)(=O)=O)cc2)n1 (centres undefined) do in these assays?
FMDV antiviral: inactive; AMA1 RON2 block: inactive

Results for O=C1NC(=O)N(Cc2ccccc2Cl)C(=O)/C1=C/N1CCOCC1 ?
AmpC inh detg: inconclusive; FMDV antiviral: inactive; Sm TGR inh: 3.5µM; AmpC no deterg: inactive; AMA1 RON2 block: inactive

Results for Cc1ccc(C)c(S(=O)(=O)Nc2cc(SCC(=O)O)c(O)c3ccccc23)c1 ?
AmpC inh detg: inconclusive; FMDV antiviral: inconclusive; Sm TGR inh: 3.55µM; AmpC no deterg: inactive; AMA1 RON2 block: inactive

How did c1ccc2sc(C3CCN(Cc4nnnn4Cc4ccc5c(c4)OCO5)CC3)nc2c1 do in these assays?
AmpC inh detg: inactive; FMDV antiviral: 20µM; Sm TGR inh: inactive; AmpC no deterg: inactive; AMA1 RON2 block: inactive

How did COc1ccc(NC(=S)NC(=O)/C=C/c2ccco2)c(OC)c1 do in these assays?
AmpC inh detg: inconclusive; FMDV antiviral: inactive; Sm TGR inh: inconclusive; AmpC no deterg: inactive; AMA1 RON2 block: inactive

How did COc1ccc(Cl)cc1NC(=O)COC(=O)c1cc(NS(=O)(=O)c2cccs2)ccc1O do in these assays?
AmpC inh detg: inactive; FMDV antiviral: inconclusive; Sm TGR inh: inactive; AmpC no deterg: 20µM; AMA1 RON2 block: inactive

Results for Cc1noc(-c2ccc(Cl)cc2)c1C(=O)O/N=C(\N)c1ccc(C(C)(C)C)cc1 ?
AmpC inh detg: inactive; FMDV antiviral: 25µM; Sm TGR inh: inactive; AmpC no deterg: inactive; AMA1 RON2 block: inactive

What do the screens show for `C/C(=N\Nc1ccc(Cl)c(C(=O)O)c1)c1ccc2c(c1)OCO2`?
AmpC inh detg: inactive; FMDV antiviral: inactive; Sm TGR inh: inconclusive; AmpC no deterg: inactive; AMA1 RON2 block: inactive

What do the screens show for `CC(=O)c1ccc(N2CCN(c3ncnc4onc(-c5ccc(Cl)cc5)c34)CC2)cc1`?
AmpC inh detg: inactive; FMDV antiviral: inactive; Sm TGR inh: inactive

How did CCN1CCCC1CNC(=O)c1cnn(-c2nccc(-c3ccco3)n2)c1C1CC1 (centres undefined) do in these assays?
FMDV antiviral: inactive

What do the screens show for `O=C(Nc1nc(-c2ccncc2)cs1)C1c2ccccc2Oc2ccccc21`?
AmpC inh detg: inactive; FMDV antiviral: inconclusive; Sm TGR inh: inactive; AmpC no deterg: inactive; AMA1 RON2 block: inactive

Results for CCOc1ccccc1N/C(=C(/C(Cl)=C(Cl)Cl)[N+](=O)[O-])n1cncn1 ?
AmpC inh detg: inactive; FMDV antiviral: inactive; Sm TGR inh: 6.3µM; AmpC no deterg: inactive; AMA1 RON2 block: inconclusive

Results for COc1cc(/C=N/NC(=O)c2ccc(-n3cccc3)cc2)ccc1O ?
AmpC inh detg: inactive; FMDV antiviral: inactive; Sm TGR inh: inactive; AmpC no deterg: 14µM; AMA1 RON2 block: inactive

What do the screens show for `O=C(CCCc1ccccc1)NCCc1ccccc1`?
AmpC inh detg: inactive; FMDV antiviral: inactive; Sm TGR inh: inactive; AmpC no deterg: inactive; AMA1 RON2 block: inactive

Results for CCCCC(=O)Nc1sc2c(c1-c1nc3ccccc3s1)CCN(C(C)=O)C2 ?
AmpC inh detg: inconclusive; Sm TGR inh: inactive; AmpC no deterg: 0.5µM

Results for CC(C)CCNC(=O)C1CCN(C(=O)c2cc3sccc3n2Cc2ccc(Cl)cc2)CC1 ?
AmpC inh detg: inactive; FMDV antiviral: inconclusive; Sm TGR inh: inactive

Results for CS/C(=C/[N+](=O)[O-])Nc1cccc2c1C(C)CC2(C)C (centres undefined) ?
AmpC inh detg: inactive; FMDV antiviral: inactive; Sm TGR inh: 13µM; AmpC no deterg: inactive; AMA1 RON2 block: inactive

How did CC(=O)C1(C)OC(N)=C(C#N)C(c2ccccc2)C1(C#N)C#N (centres undefined) do in these assays?
AmpC inh detg: inactive; FMDV antiviral: inactive; Sm TGR inh: 11.2µM; AmpC no deterg: inactive; AMA1 RON2 block: inactive

What do the screens show for `Cn1cnc([N+](=O)[O-])c1Cl`?
AmpC inh detg: inactive; FMDV antiviral: inconclusive; Sm TGR inh: 3.98µM; AmpC no deterg: inactive; AMA1 RON2 block: inactive

Results for COc1ccc(Cl)cc1NC(=O)Cn1c(=O)n(Cc2ccco2)c(=O)c2ccc(C(=O)NC3CCCC3)cc21 ?
AmpC inh detg: inactive; FMDV antiviral: inactive; Sm TGR inh: inactive

How did CCCCn1c(=O)c(C=Nc2ccc(Cl)cc2)c(O)n(Cc2ccco2)c1=O do in these assays?
AmpC inh detg: inactive; FMDV antiviral: inactive; Sm TGR inh: inactive; AmpC no deterg: inactive; AMA1 RON2 block: inactive

How did COc1cccc(NC(=S)NC(=O)/C=C/c2ccco2)c1 do in these assays?
AmpC inh detg: inactive; FMDV antiviral: inactive; Sm TGR inh: 10µM; AmpC no deterg: inactive; AMA1 RON2 block: inactive

What do the screens show for `CSc1nc(-c2ccc(Cl)cc2)nc(N)c1C#N`?
AmpC inh detg: inactive; FMDV antiviral: inactive; Sm TGR inh: inactive; AmpC no deterg: inactive; AMA1 RON2 block: inactive

How did O=C(NC1CCCC1)C(c1ccc(Cl)cc1)N(Cc1ccc(F)cc1)C(=O)CCl (centres undefined) do in these assays?
AmpC inh detg: inactive; FMDV antiviral: inconclusive; Sm TGR inh: 7.08µM; AmpC no deterg: inactive; AMA1 RON2 block: inactive

How did COc1cccc(CN2CCNC(=O)C2CC(=O)O)c1OC (centres undefined) do in these assays?
AmpC inh detg: inactive; FMDV antiviral: inactive; Sm TGR inh: 40µM; AmpC no deterg: inactive; AMA1 RON2 block: inactive

What do the screens show for `O=C(CSc1ccc(-c2ccco2)nn1)NC1CCCC1`?
AmpC inh detg: inactive; FMDV antiviral: inactive; Sm TGR inh: 17.8µM; AmpC no deterg: inactive; AMA1 RON2 block: inactive

What do the screens show for `Cc1oc(-c2ccccc2Cl)nc1CS(=O)CC(=O)N1CCN(c2cccc(C(F)(F)F)c2)CC1` (centres undefined)?
AmpC inh detg: inactive; FMDV antiviral: inactive; Sm TGR inh: inactive

What do the screens show for `O=C1CC(N2CCN(c3nc4ccccc4s3)CC2)C(=O)N1Cc1cccs1` (centres undefined)?
AmpC inh detg: inconclusive; FMDV antiviral: inconclusive; Sm TGR inh: 11.2µM; AmpC no deterg: inactive; AMA1 RON2 block: inactive

How did Cc1ccc(-n2c(=S)[nH]c3nc4c(cc3c2=O)COC(C)(C)C4)cc1 do in these assays?
AmpC inh detg: inconclusive; FMDV antiviral: inactive; Sm TGR inh: inactive; AmpC no deterg: inactive; AMA1 RON2 block: inactive
